High-throughput results from PubChem.
EBNA-1 inh: blocks EBNA-1 binding to DNA | EBNA-1 DNA binding, fluorescence polarization | inhibition, % at 14.8 µM | 0.34% of 300,000 active; in the data active = inhibition above about 28%
NR3A LBD binder: modulators (binders) of human NR3A ligand-binding domain | NR3A LBD differential scanning fluorimetry, Tm shift; 0% = protein alone, 100% = glycine-bound protein | 2.5% of 340,000 active | Tm shift relative to glycine control, % at 25 µM;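 active = melting temperature shift of at least 10% of the positive control shift, at one fixed dose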
TPT1 inh: inhibitors of Candida albicans tRNA 2'-phosphotransferase TPT1. inhibition, % at 5 µM. 0.81% of 300,000 active. recombinant caTPT1, FP RNA substrate dephosphorylation;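 active = inhibition above the mean of all tested compounds plus 3 SD, set per screening campaign, cut at about 24% in these data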;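 also: plate controls were DMSO alone for no effect and ferristatin control at 100 nM for full effect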
Rpn11 inh: blocks the human proteasome subunit Rpn11. O00487. human 26S proteasome, Ub4-pepOG fluorescence polarization; 20S core pre-blocked with epoxomicin. inhibition, % at 20 µM. 0.59% of 360,000 active;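 active = inhibition at 20 µM, scaled to each plate's controls, above about 33%, limit read from the data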
Target sequence (O00487 whole entry, looked up): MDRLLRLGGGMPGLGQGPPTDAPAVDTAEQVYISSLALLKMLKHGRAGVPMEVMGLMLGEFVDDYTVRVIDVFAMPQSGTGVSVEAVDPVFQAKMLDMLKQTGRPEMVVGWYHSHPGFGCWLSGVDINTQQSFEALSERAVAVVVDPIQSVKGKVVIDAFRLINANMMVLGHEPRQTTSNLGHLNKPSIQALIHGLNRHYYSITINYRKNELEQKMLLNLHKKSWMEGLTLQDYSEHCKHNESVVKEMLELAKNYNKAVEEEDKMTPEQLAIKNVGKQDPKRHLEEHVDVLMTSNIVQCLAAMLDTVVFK
dFosB activator: activators of mouse delta FosB homodimer. P13346. purified delta FosB, TAMRA-CDK5 oligo fluorescence polarization; percent of positive-control signal above neutral wells. activation, % at 25 µM. 0.99% of 340,000 active;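 active = mean activation above about 17%, with every replicate also reaching it, limit read from the data, passing the limit was not always enough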
ZTA counter: blocks Epstein-Barr virus ZTA, an EBNA-1 counter-screen; AID 2234; inhibition, % at 11 µM; 0.15% of 320,000 active; ZTA-DNA binding, fluorescence polarization; in the data active = inhibition above about 33%
The depositor's hits bear a star; ? = inconclusive; . = not tested or not shown. Compounds with a hit are over-represented: about 4.5% of the library has one in this group of screens.

SMILES | EBNA-1 inh | NR3A LBD binder | TPT1 inh | Rpn11 inh | dFosB activator | ZTA counter
O=C(/C=C/c1ccccc1)c1c[nH]c2ccccc12 | 13 | 25* | -1 | 0 | -2 | 13
CCNc1nc(NC(C)C)nc(Oc2ccc(=O)n(C)n2)n1 | -11 | -1 | -3 | -2 | 7 | -2
CCn1cc(/C=N\NC(=O)Cc2ccc(Cl)cc2)cn1 | -2 | -1 | 2 | -3 | 5 | 1
CCCCNc1ccc2c3c(cccc13)C(=O)N(CCCC)C2=O | . | 11* | . | -133 | -25 | .
Cc1[nH][nH]c(=O)c1C | . | -3 | . | -5 | -3 | -4
COC(=O)c1ccc(C)c(NC(=O)CCSc2ccc(Cl)cc2)c1 | -4 | 31* | -4 | -2 | -2 | -3
CCOc1ccccc1C(=O)Nc1cc(Cl)ccc1O | -9 | 16* | 2 | 5 | -2 | 2
O=c1c2ccccc2oc2ccc(-c3ccc4[nH]ccc4c3)cc12 | 8 | 18* | -1 | 6 | -8 | -4
O=c1c2ccccc2[nH]c(=S)n1CCCN1CCC(Cc2ccccc2)CC1 | -1 | 1 | 2 | -6 | -10 | 1
COc1cccc(C(=O)NN/C(C)=C/C(=O)C(F)(F)C(F)(F)C(F)(F)F)c1 | 9 | -8 | -4 | 2 | -7 | -9
Cc1c(N(C)S(=O)(=O)c2cc(C(=O)NCC3CCCO3)ccc2Cl)c(=O)n(-c2ccccc2)n1C (stereo unspecified) | 1 | . | 0 | 2 | 0 | -16
CC(C)OCC(O)CN1CCN(CCN2C(=O)c3cccc4cccc(c34)C2=O)CC1 (stereo unspecified) | 1 | -1 | -1 | -8 | ? | -7
CC(C)n1cc(/C=N/NC(=O)COc2cccc3cccnc23)c2ccccc21 | -4 | -8 | 5 | 2 | 3 | -13
CCCCN(C(=O)c1c(C)noc1C)c1c(N)n(CCCC)c(=O)[nH]c1=O | -8 | 1 | -5 | -8 | -1 | 3
O=C1CC(c2cccs2)Cc2nc(NC(=O)C3CC3)ncc21 (stereo unspecified) | -2 | -2 | 2 | 2 | -5 | -9
COc1ccccc1-c1noc(CCC(=O)Nc2cccc(C)c2)n1 | 9 | 14* | -2 | 3 | -5 | -2
COc1ccc(/C=C2\SC(N3CCc4ccccc4C3)=NC2=O)cc1 | -1 | 12* | 5 | -11 | -35 | 21
CC1CCN(S(=O)(=O)c2ccc(NC(=O)CN3C(=O)NC(C)(c4ccccc4)C3=O)cc2)CC1 (stereo unspecified) | -11 | -4 | 0 | -2 | -3 | 6
Cc1ccc(NC(=O)C(C)c2ccc([N+](=O)[O-])cc2)cc1Cl (stereo unspecified) | -6 | 12* | 0 | 2 | -3 | -24
COC(=O)c1ccccc1S(=O)(=O)NCc1nc2nc(C)cc(C)n2n1 | 1 | 0 | -1 | 2 | -4 | 4
COc1ccc(-c2ccc3oc(-c4ccsc4)cc(=O)c3c2)cc1F | . | -17 | . | -3 | -7 | .
Cc1ccccc1NC(=O)CN1CCN(Cc2ccccc2)CC1 | -7 | 0 | -2 | 0 | 1 | -1
COc1ccc(C(=O)Nc2ccc(OCc3ccccc3)cc2)cc1[N+](=O)[O-] | 11 | 34* | 1 | 7 | 6 | -2
CCn1c(=O)c(=O)[nH]c2c(=O)oc3ccc(S(=O)(=O)Nc4ccccc4)cc3c21 | 4 | 16* | -3 | 4 | -5 | -16
O=C(Nc1ccccc1)Nc1sccc1-c1nc2ccccc2s1 | 3 | 22* | 12 | 29 | -3 | 4
O=C(Cn1cc(/C=N/NC(=O)c2cccc3ccccc23)c2ccccc21)Nc1ccc(F)cc1 | 6 | 9 | -3 | . | -5 | 12
CC(=O)n1cc(/C=N/NC(=O)c2ccc([N+](=O)[O-])cc2)c2ccccc21 | -8 | 21* | 0 | 1 | -9 | -11
CN(C(=O)COC(=O)/C=C/c1cccc([N+](=O)[O-])c1)C1CCS(=O)(=O)C1 (stereo unspecified) | -4 | 0 | -3 | 2 | -2 | -19
O=C(CSc1nnc(-c2ccc(O)cc2)o1)Nc1ccccc1 | 13 | 14* | 3 | -1 | -14 | 4
